Numbering of substitutions follows the chain as printed.

HOXB9, sequence (P17482 171-250): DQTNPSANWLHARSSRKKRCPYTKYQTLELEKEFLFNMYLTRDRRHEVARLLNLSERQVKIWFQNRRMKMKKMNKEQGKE
MSX2, sequence (P35548 130-214 R199I): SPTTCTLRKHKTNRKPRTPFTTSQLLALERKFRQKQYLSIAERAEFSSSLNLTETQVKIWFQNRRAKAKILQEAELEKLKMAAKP

For the first experiment, the target named is T1, SIX6 (Homo sapiens, UniProt O95475 114-200, L143M).
T1 sequence: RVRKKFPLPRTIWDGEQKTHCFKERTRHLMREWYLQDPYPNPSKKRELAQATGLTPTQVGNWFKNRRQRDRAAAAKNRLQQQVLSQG
Description: PBM; 200 nM protein, PBS. The settings on record: dsDNA, one strand shown.
Take GCTTGGCC: the binding signal was 8.89 upbm affinity estimate (log intensity, higher = more binding, comparable within an allelic series).
With GGCGGAAC, the binding signal is 8.85 upbm affinity estimate (log intensity, higher = more binding, comparable within an allelic series).
For the sequence CAAGGCCC, the binding signal was 8.93 upbm affinity estimate (log intensity, higher = more binding, comparable within an allelic series).
Regarding GCGCGCCC, the binding signal was 8.75 upbm affinity estimate (log intensity, higher = more binding, comparable within an allelic series).
In the case of ATGATATG, the binding signal was 11.1 upbm affinity estimate (log intensity, higher = more binding, comparable within an allelic series).
For the sequence AATGATAC, the binding signal is 11.3 upbm affinity estimate (log intensity, higher = more binding, comparable within an allelic series).

For a further experiment, the target named is T2, SIX6 (Homo sapiens, UniProt O95475 114-200, L143I).
T2 sequence: T1 sequence with M30I
The experiment in a line: PBM; 200 nM protein, PBS. The settings on record: dsDNA, one strand shown.
Take GCTTGGCC: the binding signal is 8.86 upbm affinity estimate (log intensity, higher = more binding, comparable within an allelic series).
Regarding GGCGGAAC, the binding signal was 8.84 upbm affinity estimate (log intensity, higher = more binding, comparable within an allelic series).
For CAAGGCCC, the binding signal was 8.82 upbm affinity estimate (log intensity, higher = more binding, comparable within an allelic series).
On to GCGCGCCC, for which the binding signal was 8.78 upbm affinity estimate (log intensity, higher = more binding, comparable within an allelic series).
On to ATGATATG, for which the binding signal was 10.5 upbm affinity estimate (log intensity, higher = more binding, comparable within an allelic series).
On to AATGATAC, for which the binding signal is 10.6 upbm affinity estimate (log intensity, higher = more binding, comparable within an allelic series).

The target in a further experiment is HOXB6 (Homo sapiens, UniProt P17509 132-218, K202E). Description: PBM; 200 nM protein, PBS. The settings on record: dsDNA, one strand shown.
HOXB6, sequence (P17509 132-218 K202E): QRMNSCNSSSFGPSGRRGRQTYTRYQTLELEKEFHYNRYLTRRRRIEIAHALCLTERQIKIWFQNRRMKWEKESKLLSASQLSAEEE
CCATTAAC: the binding signal was 10.1 upbm affinity estimate (log intensity, higher = more binding, comparable within an allelic series).
Consider GGGGTACC, for which the binding signal is 9.07 upbm affinity estimate (log intensity, higher = more binding, comparable within an allelic series).
As for GCCATTAA, the binding signal is 10 upbm affinity estimate (log intensity, higher = more binding, comparable within an allelic series).
On to CCCCTCGG, for which the binding signal is 8.78 upbm affinity estimate (log intensity, higher = more binding, comparable within an allelic series).
With AGTTAATG, the binding signal was 9.94 upbm affinity estimate (log intensity, higher = more binding, comparable within an allelic series).

For the next experiment, the target named is T3, SIX6 (Homo sapiens, UniProt O95475 114-200, T165G).
T3 sequence: T1 sequence with M30L, T52G
Description: PBM; 200 nM protein, PBS. Particulars: dsDNA, one strand shown.
Take GCTTGGCC: the binding signal was 8.99 upbm affinity estimate (log intensity, higher = more binding, comparable within an allelic series).
Take GGCGGAAC: the binding signal is 8.85 upbm affinity estimate (log intensity, higher = more binding, comparable within an allelic series).
On the same count and under the same terms, under CAAGGCCC stands 8.95 upbm affinity estimate (log intensity, higher = more binding, comparable within an allelic series); under GCGCGCCC, 8.82 upbm affinity estimate (log intensity, higher = more binding, comparable within an allelic series); under ATGATATG, 11.4 upbm affinity estimate (log intensity, higher = more binding, comparable within an allelic series).
As for AATGATAC, the binding signal is 11.5 upbm affinity estimate (log intensity, higher = more binding, comparable within an allelic series).

The target of the next experiment is HOXA2 (Homo sapiens, UniProt O43364 129-215, R185T). The experiment in a line: PBM; 200 nM protein, PBS. Particulars: dsDNA, one strand shown.
HOXA2, sequence (O43364 129-215 R185T): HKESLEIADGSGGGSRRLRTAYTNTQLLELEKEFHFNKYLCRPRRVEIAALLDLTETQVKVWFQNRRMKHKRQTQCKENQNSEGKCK
Turning to CCATTAAC, the binding signal is 12.1 upbm affinity estimate (log intensity, higher = more binding, comparable within an allelic series).
With CCCCTCGG, the binding signal was 7.19 upbm affinity estimate (log intensity, higher = more binding, comparable within an allelic series).
In the case of CACGGGGG, the binding signal was 7.01 upbm affinity estimate (log intensity, higher = more binding, comparable within an allelic series).
On the same count and under the same terms, under GCCAGGGC stands 6.87 upbm affinity estimate (log intensity, higher = more binding, comparable within an allelic series).

The target of a further experiment is HOXA4 (Homo sapiens, UniProt Q00056 201-287, R217L). The experiment in a line: PBM; 200 nM protein, PBS. Particulars: dsDNA, one strand shown.
HOXA4, sequence (Q00056 201-287 R217L): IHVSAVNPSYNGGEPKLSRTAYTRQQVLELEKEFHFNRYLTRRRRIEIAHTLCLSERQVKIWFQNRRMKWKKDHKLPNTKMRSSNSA
In the case of CCATTAAC, the binding signal is 12 upbm affinity estimate (log intensity, higher = more binding, comparable within an allelic series).
For the sequence CCAGGGCC, the binding signal is 9.71 upbm affinity estimate (log intensity, higher = more binding, comparable within an allelic series).
With CCCTTCCG, the binding signal was 9.96 upbm affinity estimate (log intensity, higher = more binding, comparable within an allelic series).
With CGGAGGGA, the binding signal is 9.72 upbm affinity estimate (log intensity, higher = more binding, comparable within an allelic series).
With GCCAGGGC, the binding signal was 9.77 upbm affinity estimate (log intensity, higher = more binding, comparable within an allelic series).
Regarding GGGAGGAC, the binding signal is 9.91 upbm affinity estimate (log intensity, higher = more binding, comparable within an allelic series).
CCCCCTGC: the binding signal is 9.45 upbm affinity estimate (log intensity, higher = more binding, comparable within an allelic series).

A further experiment concerns the target HOXB9 (Homo sapiens, UniProt P17482 171-250). Description: PBM; 200 nM protein, PBS. Particulars: dsDNA, one strand shown.
For CCATTAAC, the binding signal was 11.7 upbm affinity estimate (log intensity, higher = more binding, comparable within an allelic series).
Same read-out and setting: as for GCCATTAA, the figure is 12.2 upbm affinity estimate (log intensity, higher = more binding, comparable within an allelic series).
For CGAGCGAC, the binding signal is 8.38 upbm affinity estimate (log intensity, higher = more binding, comparable within an allelic series).
With GACCCAGC, the binding signal is 8.47 upbm affinity estimate (log intensity, higher = more binding, comparable within an allelic series).
Take GCCGCAGC: the binding signal is 8.33 upbm affinity estimate (log intensity, higher = more binding, comparable within an allelic series).
For CCCGGACG, the binding signal was 8.49 upbm affinity estimate (log intensity, higher = more binding, comparable within an allelic series).
CACGGGGG: the binding signal was 8.3 upbm affinity estimate (log intensity, higher = more binding, comparable within an allelic series).
In the case of AGAGGGGC, the binding signal was 8.46 upbm affinity estimate (log intensity, higher = more binding, comparable within an allelic series).
Same read-out and setting: as for CTCCCGAG, the figure is 8.42 upbm affinity estimate (log intensity, higher = more binding, comparable within an allelic series); as for GCGCGCCC, 8.66 upbm affinity estimate (log intensity, higher = more binding, comparable within an allelic series).

The target in another experiment is T4, SIX6 (Homo sapiens, UniProt O95475 114-200, T139Q).
T4 sequence: T1 sequence with T26Q, M30L
Description: PBM; 200 nM protein, PBS. The settings on record: dsDNA, one strand shown.
GCTTGGCC: the binding signal is 9.01 upbm affinity estimate (log intensity, higher = more binding, comparable within an allelic series).
As to GGCGGAAC, the binding signal is 8.82 upbm affinity estimate (log intensity, higher = more binding, comparable within an allelic series).
The same measure, in the same setting: under CAAGGCCC stands 8.93 upbm affinity estimate (log intensity, higher = more binding, comparable within an allelic series).
Consider GCGCGCCC, for which the binding signal was 8.77 upbm affinity estimate (log intensity, higher = more binding, comparable within an allelic series).
In the case of ATGATATG, the binding signal is 11.3 upbm affinity estimate (log intensity, higher = more binding, comparable within an allelic series).
In the case of AATGATAC, the binding signal is 11.3 upbm affinity estimate (log intensity, higher = more binding, comparable within an allelic series).

For a further experiment, the target named is HOXC9 (Homo sapiens, UniProt P31274 178-260). The experiment in a line: PBM; 200 nM protein, PBS. The settings on record: dsDNA, one strand shown.
HOXC9 (Homo sapiens, UniProt P31274 178-260), sequence (P31274 178-260): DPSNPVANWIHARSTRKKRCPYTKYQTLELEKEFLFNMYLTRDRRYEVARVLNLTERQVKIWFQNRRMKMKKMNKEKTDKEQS
As to CCATTAAC, the binding signal is 12.7 upbm affinity estimate (log intensity, higher = more binding, comparable within an allelic series).
Same read-out and setting: as for GGGGTACC, the figure is 9.67 upbm affinity estimate (log intensity, higher = more binding, comparable within an allelic series); as for GCCATTAA, 13 upbm affinity estimate (log intensity, higher = more binding, comparable within an allelic series).
Turning to CCCCCTGA, the binding signal was 9.4 upbm affinity estimate (log intensity, higher = more binding, comparable within an allelic series).
In the case of CCCCATGC, the binding signal was 9.6 upbm affinity estimate (log intensity, higher = more binding, comparable within an allelic series).
Still for that read-out and setting: as for CCCCTCGG, the figure is 9.64 upbm affinity estimate (log intensity, higher = more binding, comparable within an allelic series).
The same measure, in the same setting: under CGAGCGAC stands 9.72 upbm affinity estimate (log intensity, higher = more binding, comparable within an allelic series); under CCGTCCGC, 9.48 upbm affinity estimate (log intensity, higher = more binding, comparable within an allelic series); under CCGGGAGG, 9.63 upbm affinity estimate (log intensity, higher = more binding, comparable within an allelic series).
For the sequence GCTTGGCC, the binding signal was 9.78 upbm affinity estimate (log intensity, higher = more binding, comparable within an allelic series).
Still for that read-out and setting: under ACGCATTA stands 11.2 upbm affinity estimate (log intensity, higher = more binding, comparable within an allelic series).
CTGGGACC: the binding signal is 9.59 upbm affinity estimate (log intensity, higher = more binding, comparable within an allelic series).
On the same count and under the same terms, under GGCACCAC stands 9.66 upbm affinity estimate (log intensity, higher = more binding, comparable within an allelic series); under CGGAGGGA, 9.45 upbm affinity estimate (log intensity, higher = more binding, comparable within an allelic series); under CGGGCACG, 9.57 upbm affinity estimate (log intensity, higher = more binding, comparable within an allelic series).
As for AGTTAATG, the binding signal was 12.5 upbm affinity estimate (log intensity, higher = more binding, comparable within an allelic series).
For the sequence CCCCTCCC, the binding signal is 9.76 upbm affinity estimate (log intensity, higher = more binding, comparable within an allelic series).

The next experiment has as its target MSX2 (Homo sapiens, UniProt P35548 130-214, R199I). Description: PBM; 200 nM protein, PBS. Particulars: dsDNA, one strand shown.
For the sequence CCCGGACG, the binding signal is 9.41 upbm affinity estimate (log intensity, higher = more binding, comparable within an allelic series).
Consider GCGCGCCC, for which the binding signal is 9.61 upbm affinity estimate (log intensity, higher = more binding, comparable within an allelic series).
Regarding GCCAGGGC, the binding signal is 9.52 upbm affinity estimate (log intensity, higher = more binding, comparable within an allelic series).

For a further experiment, the target named is ALX3 (Homo sapiens, UniProt O95076 139-225, N203Q). Description: PBM; 200 nM protein, PBS. Particulars: dsDNA, one strand shown.
ALX3, sequence (O95076 139-225 N203Q): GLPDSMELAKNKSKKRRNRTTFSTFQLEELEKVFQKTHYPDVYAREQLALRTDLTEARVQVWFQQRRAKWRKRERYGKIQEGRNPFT
Consider CGAGCGAC, for which the binding signal was 7.8 upbm affinity estimate (log intensity, higher = more binding, comparable within an allelic series).
Still for that read-out and setting: under GACCCAGC stands 7.75 upbm affinity estimate (log intensity, higher = more binding, comparable within an allelic series).
Take GCCGCAGC: the binding signal is 7.73 upbm affinity estimate (log intensity, higher = more binding, comparable within an allelic series).

In another experiment the target is HOXD13 (Homo sapiens, UniProt P35453 263-343, T313R). Description: PBM; 200 nM protein, PBS. The settings on record: dsDNA, one strand shown.
HOXD13, sequence (P35453 263-343 T313R): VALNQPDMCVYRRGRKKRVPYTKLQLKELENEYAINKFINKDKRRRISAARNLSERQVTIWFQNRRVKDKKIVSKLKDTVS
For AGAGGGGC, the binding signal is 9.48 upbm affinity estimate (log intensity, higher = more binding, comparable within an allelic series).
As for CCCCTCCC, the binding signal was 9.44 upbm affinity estimate (log intensity, higher = more binding, comparable within an allelic series).
On to CCCCCTGC, for which the binding signal is 9.12 upbm affinity estimate (log intensity, higher = more binding, comparable within an allelic series).

The next experiment concerns the target T5, SIX6 (Homo sapiens, UniProt O95475 114-200, T165A).
T5 sequence: T1 sequence with M30L, T52A
The experiment in a line: PBM; 200 nM protein, PBS. The settings on record: dsDNA, one strand shown.
On to GCTTGGCC, for which the binding signal was 8.94 upbm affinity estimate (log intensity, higher = more binding, comparable within an allelic series).
For GGCGGAAC, the binding signal was 8.85 upbm affinity estimate (log intensity, higher = more binding, comparable within an allelic series).
With CAAGGCCC, the binding signal was 8.92 upbm affinity estimate (log intensity, higher = more binding, comparable within an allelic series).
For the sequence GCGCGCCC, the binding signal is 8.75 upbm affinity estimate (log intensity, higher = more binding, comparable within an allelic series).
With ATGATATG, the binding signal is 11.2 upbm affinity estimate (log intensity, higher = more binding, comparable within an allelic series).
On the same count and under the same terms, as for AATGATAC, the figure is 11.4 upbm affinity estimate (log intensity, higher = more binding, comparable within an allelic series).

For the next experiment, the target named is HOXC9 (Homo sapiens, UniProt P31274 178-260, R193K). The experiment in a line: PBM; 200 nM protein, PBS. Particulars: dsDNA, one strand shown.
HOXC9 (Homo sapiens, UniProt P31274 178-260, R193K), sequence (P31274 178-260 R193K): as the sequence (P31274 178-260) above, with R16K counted along it
Regarding CCATTAAC, the binding signal was 12.7 upbm affinity estimate (log intensity, higher = more binding, comparable within an allelic series).
Regarding GGGGTACC, the binding signal is 9.47 upbm affinity estimate (log intensity, higher = more binding, comparable within an allelic series).
Take GCCATTAA: the binding signal is 12.8 upbm affinity estimate (log intensity, higher = more binding, comparable within an allelic series).
As to CCCCCTGA, the binding signal is 9.32 upbm affinity estimate (log intensity, higher = more binding, comparable within an allelic series).
As for CCCCATGC, the binding signal is 9.46 upbm affinity estimate (log intensity, higher = more binding, comparable within an allelic series).
In the case of CCCCTCGG, the binding signal was 9.54 upbm affinity estimate (log intensity, higher = more binding, comparable within an allelic series).
Turning to CGAGCGAC, the binding signal was 9.67 upbm affinity estimate (log intensity, higher = more binding, comparable within an allelic series).
Turning to CCGTCCGC, the binding signal is 9.36 upbm affinity estimate (log intensity, higher = more binding, comparable within an allelic series).
As to CCGGGAGG, the binding signal is 9.49 upbm affinity estimate (log intensity, higher = more binding, comparable within an allelic series).
Take GCTTGGCC: the binding signal is 9.65 upbm affinity estimate (log intensity, higher = more binding, comparable within an allelic series).

(Values after article PMC11006913.)
